Bioassay records: PubChem, several laboratories
Most compounds without a hit are left out; they make up all but 6.1% or so of the library.
M1 ag – M1 muscarinic receptor agonism; CHO-M1 cells, Fluo-4 calcium fluorescence, agonist mode; active compounds read high; B-score at 10 µM; 64,000 compounds, 3% hits;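 active means fluorescence rise, raw or as B-score row- and column-corrected plate score, outside the 99.7% band of its plate's samples, either direction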
MMP13 inh – inhibitors of human MMP13; P45452; MMP-13 fTHP FRET cleavage, Mca fluorescence; inhibition, % at 4 µM; 65,000 compounds, 0.07% hits; AID 570;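 active means inhibition above the mean of compound-free control plate wells plus 3 SD, cut at about 14% in these data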;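 further: 0% = DMSO wells and 100% = wells with reference MMP-13 inhibitor after basal subtraction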
Hsp90 inh – displaces geldanamycin probe from tumor Hsp90; NCI-N417 lysate Hsp90, Cy3B-geldanamycin FP displacement; AID 429; P07900; inhibition, % at 30 µM; 64,000 compounds, 0.35% hits;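 active means inhibition above 50%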;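 further: 0% = tracer plus lysate wells and 100% = tracer alone without lysate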
M1 antag – M1 muscarinic receptor (rat) antagonism; P08482; CHO-M1 cells, Fluo-4 calcium, ACh EC80 antagonist mode; active compounds read low; B-score at 10 µM; 64,000 compounds, 3.4% hits; AID 628;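 active means calcium fluorescence response, raw or row-and-column corrected B-score, differing from the plate sample mean either way at a set confidence level, mostly lower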
Cdc25B block – inhibitors of human Cdc25B phosphatase; AID 368; inhibition, %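 (compounds tested at 10 µM final in the well)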; 65,000 compounds, 0.1% hits; recombinant Cdc25B, OMFP fluorescence Ex485/Em525; P30305; in the data active means inhibition above about 50%
MKP-1 inh – blocks human MKP-1 phosphatase activity | 65,000 compounds, 0.15% hits | inhibition, %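 (compounds tested at a single concentration somewhere between 10 and 100 µM)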 | recombinant MKP-1, OMFP hydrolysis fluorescence | AID 374 | P28562;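 active means inhibition above about 50%, limit read from the data; inconclusive means inhibition over screen mean plus 3 SD, below that limit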;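 further: 0% = DMSO max control wells and 100% = wells with enzyme stopped by NaOH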
Target sequence (P28562 whole entry, looked up): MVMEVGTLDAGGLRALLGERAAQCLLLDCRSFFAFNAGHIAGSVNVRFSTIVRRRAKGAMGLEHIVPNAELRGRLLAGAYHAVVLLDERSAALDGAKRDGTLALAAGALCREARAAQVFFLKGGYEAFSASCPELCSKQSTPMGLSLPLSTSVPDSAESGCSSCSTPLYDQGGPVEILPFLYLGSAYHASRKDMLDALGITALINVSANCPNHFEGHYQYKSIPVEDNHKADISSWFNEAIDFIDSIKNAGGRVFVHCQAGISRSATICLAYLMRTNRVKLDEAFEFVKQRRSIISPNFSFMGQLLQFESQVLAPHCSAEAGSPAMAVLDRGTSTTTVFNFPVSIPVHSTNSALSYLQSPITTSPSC
Redox 05 DTT – generates H2O2 by redox cycling in 0.5 mM DTT. shares compounds with Cdc25B block. cell-free redox cycling H2O2 generation. EC50, µM. 30 compounds, 50% hits; in the data active means EC50 below about 30 µM
Redox H2O2 1DTT – counter-screen for Cdc25B probes: redox cycling H2O2 in 1 mM DTT. shares compounds with Cdc25B block. cell-free redox cycling H2O2 generation. EC50, µM. 30 tested, under 10 active. AID 683; in the data active means EC50 below about 50 µM
Redox H2O2 – generates H2O2 by redox cycling in DTT; shares compounds with MKP-1 inh; Redox cycling H2O2 generation, phenol red/HRP; EC50, µM; 60 tested, under 10 active; call rule not given here
M1 ag confirm – rat M1 muscarinic agonism, confirmation | 1,700 compounds, 19% hits | CHO-M1 cells, Fluo-4 calcium fluorescence, agonist mode; actives lie on both sides | AID 1488 | shares compounds with M1 ag | fluorescence change (max-min) at 10 µM;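 active means fluorescence change differs from the solvent-only DMSO control mean at a set confidence level in both duplicate runs; inconclusive means differs from solvent-only control mean in just one of two runs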;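 further: an EC20 dose of acetylcholine follows compound addition during the same imaging run; raw fluorescence intensity difference in instrument units with no normalization to controls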
M4 agonist ctr – counter-screen for M1 agonists: activity at rat M4 receptor. shares compounds with M1 ag. CHO M4/Gqi5 cells, Fluo-4 calcium fluorescence, agonist mode; actives lie on both sides. fluorescence change (max-min) at 10 µM. 1,700 compounds, 9% hits. AID 1741;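 active means fluorescence change differing from the plate's solvent-only control wells at 99.7% confidence in both duplicates, whether higher or lower; inconclusive means differs from solvent controls in only one of two duplicates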
* marks the source's active call; other numbers are inactive results; ? = inconclusive; · = not tested or not shown.

SMILES	M1 ag	MMP13 inh	Hsp90 inh	M1 antag	Cdc25B block	MKP-1 inh	others
C[C@H]1OC[C@@H](C[N+](C)(C)C)O1	48.3*	-2.5	-5.4	-9.65*	-1.9	-10.0	M1 ag confirm=527*;M4 agonist ctr=220*
CCC(=NCCN1CCCCC1)c1c(O)n(C)c(=O)n(C)c1=O	-0.348	-0.5	-4.6	-0.371	6.5	-18.8
Cc1ccccc1-n1c(O)c(C=Nc2ccc3c(c2)OCO3)c(=O)[nH]c1=O	7.54*	5.3	8.2	0.0195	-11.7	14.3
CCCCn1c(NC(=O)c2ccco2)c(C(=O)OCC)c2nc3ccccc3nc21	6.61*	-108.6	72.5*	-0.372	32.8	22.0	M1 ag confirm=24.4;M4 agonist ctr=?
Cc1nc2cc(-c3cccc(F)c3)nn2c(C)c1CCC(=O)N1CCC2(CC1)OCCO2	-0.527	-4.5	-5.2	0.622	-5.7	60.2*	Redox H2O2=>50
CCc1c(C(=O)OC)ncc2[nH]c3cc(OC)c(OC)cc3c12	·	·	-2.1	·	·	·
CNC(=O)OCC[N+](C)(C)C	·	·	-4.5	·	·	·
C[Se]C[C@H](N)C(=O)O	·	·	-1.2	·	·	·
Cn1cc(C(=O)N2CCC3(CC2)OCCO3)c2c3ccccc3n(C)c2c1=O	-0.0893	-45.5	-0.9	0.00142	-10.1	-3.0
COc1ccc2c(c1)C13CCCCC1C(C2)N(C)CC3 (stereo unspecified)	·	·	-1.6	·	·	·
CCN(CC)c1ccc(N=Cc2c(O)n(-c3ccccc3C)c(=O)[nH]c2=O)cc1	22*	8.9	-0.5	-0.554	0.7	-8.7	M1 ag confirm=46.1;M4 agonist ctr=16.9
CCC(=NCCOc1ccc(Cl)cc1)c1c(O)n(C)c(=O)n(C)c1=O	11.1*	-0.9	-1.3	-1.04	0.8	-0.9	M1 ag confirm=-9.8;M4 agonist ctr=?
Nc1c(C(=O)OC2CCCCC2)c2nc3ccccc3nc2n1CC1CCCO1 (stereo unspecified)	4.11*	-206.8	-17.8	0.199	1.6	11.6	M1 ag confirm=-8.48;M4 agonist ctr=-46.1
COc1ccc2c(c1)[C@@]13CCCC[C@H]1[C@@H](C2)NCC3	·	·	0.5	·	·	·
COc1cc2c(cc1OC)-c1c(OC)c(OC)cc3c1C(C2)N(C)CC3 (stereo unspecified)	-1.46	-2.1	91.0*	-0.0633	2.7	15.8
CC12CCC3C(CCC4=C(O)C(=O)CCC43C)C1CCC2=O (stereo unspecified)	·	·	-0.8	·	·	·
COCCCn1c(N)c(C(=O)NCCC(C)C)c2nc3ccccc3nc21	-0.167	-79.4	-10.5	-0.253	5.1	54.9*	Redox H2O2=>50
O=C(c1cccs1)C1CN2CCC1CC2 (stereo unspecified)	8.41*	0.1	-3.4	-5.54*	-5.3	-3.0	M1 ag confirm=32;M4 agonist ctr=14.9
CCCC[N+]1(C)C2CC(OC(=O)[C@H](CO)c3ccccc3)CC1C1OC12 (stereo partly specified)	·	·	1.5	·	·	·
CN1CC[C@@]2(C)c3cc(O)ccc3N(C)C12 (stereo partly specified)	·	·	90.8*	·	·	·
N[C@H](CCCCCP(=O)(O)O)C(=O)O	·	·	-2.5	·	·	·
CC(C)OC(=O)c1c(N)n(CC2CCCO2)c2nc3ccccc3nc12 (stereo unspecified)	0.277	-430.8	-6.7	0.0361	-1.0	-10.7
CCn1nc(-c2cccs2)nc2c(=O)n(C)c(=O)nc1-2	0.323	8.4	98.5*	0.167	100.6*	103.6*	Redox 05 DTT=0.646*;Redox H2O2 1DTT=1.05*;Redox H2O2=13.7*
COc1ccc2c(c1OC)C(=O)O[C@H]2[C@@H]1c2cc3c(cc2CCN1C)OCO3	·	·	-1.6	·	·	·
CC(C)Cn1cc(C(=O)N2CCC3(CC2)OCCO3)c2c3ccccc3n(C)c2c1=O	3.03*	-55.1	0.6	-1.57	-29.2	26.2	M1 ag confirm=-2;M4 agonist ctr=-18.7
SMILES	M1 ag	MMP13 inh	Hsp90 inh	M1 antag	Cdc25B block	MKP-1 inh	others
CC[N+](CC)(CC)CC	·	·	2.1	·	·	·
CN1C2CCC1CC(OC(=O)CCN1CCCC1)C2 (stereo unspecified)	-0.69	2.3	-0.1	-1.25	76.6*	-2.0
Cn1c2ccccc2c2c(C(=O)N3CCC4(CC3)OCCO4)cn(C3CCCCC3)c(=O)c21	4.35*	-48.1	0.1	-0.67	-7.7	10.6	M1 ag confirm=-13.7;M4 agonist ctr=-54
CCCN(CCC)[C@@H]1CCc2c(F)ccc(O)c2C1	·	·	-0.7	·	·	·
CCN(CC)c1ncnc2c1ncn2[C@@H]1O[C@H](COP(=O)(O)OP(=O)(O)C(Br)(Br)P(=O)(O)O)[C@@H](O)[C@H]1O	·	·	-0.8	·	·	·
O=C1C=Cc2ccccc2C1=O	·	·	·	·	99.0*	94.3*	Redox 05 DTT=25.6*;Redox H2O2 1DTT=>50;Redox H2O2=>50
CCn1cnc2c(Nc3cccc(Cl)c3)nc(N[C@@H]3CCCC[C@@H]3N)nc21	·	·	-0.8	·	·	·
C=CCN1CC[C@]23c4c5ccc(O)c4O[C@@H]2/C(=N/N=C2\CC[C@@]4(O)C6Cc7ccc(O)c8c7[C@@]4(CCN6CC=C)[C@@H]2O8)CC[C@@]3(O)C1C5	·	·	11.6	·	·	·
Cc1ccc(S(=O)(=O)NCC2CCC(C(=O)N3CCC4(CC3)OCCO4)CC2)cc1 (stereo unspecified)	-0.132	-0.1	-0.7	0.377	-21.1	-3.6
COc1ccc(CC2C(=O)NC(=O)NC2=O)c(OC)c1	-0.126	4.8	-0.1	0.0835	1.4	10.4
NC(Cc1cc(O)c(O)cc1O)C(=O)O (stereo unspecified)	·	·	93.6*	·	·	·
COC(=O)C1C2c3ccccc3OC1(C)N=c1s/c(=C/c3cnn(C)c3C)c(=O)n12 (stereo unspecified)	0.274	1.0	-1.0	0.131	-7.2	34.4
C[C@@H]1O[C@H](C[N+](C)(C)C)C[C@H]1O	·	·	-2.9	·	·	·
CCC(C)N1C(=O)NC(=O)C2(Cc3c(ccc4ccccc34)N(C)C2)C1=O (stereo unspecified)	13.3*	0.1	8.1	-2.09	4.2	18.7	M1 ag confirm=?;M4 agonist ctr=?
COc1ccc2nc(NC(=O)CCc3nc(C4=CCN(C)CC4)no3)sc2c1	5.09*	5.1	-3.9	-0.227	-12.0	4.4	M1 ag confirm=-1.61;M4 agonist ctr=-41.4
O=C(O)C1CN2CCC1CC2 (stereo unspecified)	12.6*	4.6	-0.1	-0.158	4.3	-0.2	M1 ag confirm=233*;M4 agonist ctr=-33.9
O=[N+]([O-])c1ccc(O[C@@H]2O[C@H](CO)[C@@H](O)[C@H](O)[C@H]2F)c([N+](=O)[O-])c1	·	·	1.2	·	·	·
O=C(C1CCN(c2nc3ccc(Br)cc3s2)CC1)N1CCC2(CC1)OCCO2	7.8*	-1.3	0.9	-5.47*	8.5	28.3
Cc1ccc(S(=O)(=O)Nc2cc(C(=O)N3CCC4(CC3)OCCO4)ccc2N2CCCCC2)cc1	2.8*	0.7	0.7	-0.416	4.1	13.9	M1 ag confirm=-9.92;M4 agonist ctr=-19.7
